Results on 113 sequences are retold here after the supplement of paper PMC3334620.

The full ranking holds about 33,000 sequences; the median of “E-score (-0.5 to 0.5)” is about -0.032, and the highest 2% start at about 0.36. Shown is part of a subset that was picked to be rich in the highest values.

The experiment concerns the target T1, Sko1 (UniProt Q02100).
T1 sequence: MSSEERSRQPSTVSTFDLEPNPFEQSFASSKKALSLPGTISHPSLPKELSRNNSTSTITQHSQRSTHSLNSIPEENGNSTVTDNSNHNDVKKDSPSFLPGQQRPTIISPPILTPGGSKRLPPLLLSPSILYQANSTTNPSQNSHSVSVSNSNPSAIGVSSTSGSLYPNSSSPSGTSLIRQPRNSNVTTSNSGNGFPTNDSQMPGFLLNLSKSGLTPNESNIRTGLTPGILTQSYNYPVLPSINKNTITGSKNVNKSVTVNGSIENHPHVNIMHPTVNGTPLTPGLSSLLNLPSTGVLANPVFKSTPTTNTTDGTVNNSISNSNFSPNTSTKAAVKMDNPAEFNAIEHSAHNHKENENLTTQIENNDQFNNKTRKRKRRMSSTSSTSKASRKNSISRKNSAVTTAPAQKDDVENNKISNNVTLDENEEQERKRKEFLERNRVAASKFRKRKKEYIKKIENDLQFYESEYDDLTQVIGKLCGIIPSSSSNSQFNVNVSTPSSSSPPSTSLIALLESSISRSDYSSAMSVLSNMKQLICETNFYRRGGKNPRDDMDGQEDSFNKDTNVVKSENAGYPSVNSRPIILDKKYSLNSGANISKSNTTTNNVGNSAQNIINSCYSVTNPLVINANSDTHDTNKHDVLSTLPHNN
Briefly: PBM E-score (8-mer binding enrichment) (E-score (-0.5 to 0.5)); higher = stronger / more preferred TF binding. The settings on record: protein concentration: 200 nM; construct: GST-full length. The gist of the method: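 The E-score, a modified Wilcoxon-Mann-Whitney statistic, was computed by the Universal PBM Analysis Suite for every ungapped eight-base word pooled with its reverse complement. Scans behind it were normalised with masliner after bound GST-tagged yeast transcription factors were detected with fluorescent anti-GST. The proteins, at about 100-200 nM, had been applied to universal all-10-mer Agilent arrays made double-stranded by primer extension.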
Take CTTCCCGC: the “PBM E-score” value was found to be -0.0138.

CAGCTCAG: the “PBM E-score” value is -0.0505.

Take AGCTTTGC: the “PBM E-score” value is -0.179.

As for TACGTAAA, the “PBM E-score” value came out at 0.484.

For the sequence GACGTCAA, the “PBM E-score” value was found to be 0.47.

Consider CGCAGCTC, for which the “PBM E-score” value is -0.0758.

With AAAGAACG, the “PBM E-score” value worked out at 0.143.

ATTGCCAC: the “PBM E-score” value was -0.11.

As for AGCGTACA, the “PBM E-score” value was 0.0563.

Regarding AAATTGGA, the “PBM E-score” value came out at 0.0977.

As for AAGTGATC, the “PBM E-score” value was found to be 0.112.

AACCTTCT: the “PBM E-score” value was determined as -0.298.

In the case of AGGCAAGC, the “PBM E-score” value turned out to be -0.126.

For GCTGGAAC, the “PBM E-score” value is -0.188.

Consider ACCTATAT, for which the “PBM E-score” value is 0.257.

Turning to GAGACTGC, the “PBM E-score” value was -0.054.

In the case of TACGTGGA, the “PBM E-score” value is 0.424.

CATAAGAC: the “PBM E-score” value was 0.1.

As to GTGCGTAA, the “PBM E-score” value is 0.418.

As for AACGAGTG, the “PBM E-score” value was 0.0243.

On to GTCATGAC, for which the “PBM E-score” value is 0.392.

ATGGGGCA: the “PBM E-score” value is -0.185.

As to ATGTAATC, the “PBM E-score” value came out at 0.313.

CCACCAAG: the “PBM E-score” value was -0.374.

As for TATACGCA, the “PBM E-score” value turned out to be 0.411.

Regarding TAATGACA, the “PBM E-score” value stood at 0.364.

Turning to CGTGCGTC, the “PBM E-score” value stood at 0.388.

Regarding TAGTCCAA, the “PBM E-score” value was -0.132.

Turning to TAAACGAA, the “PBM E-score” value worked out at 0.116.

Take GAACGTAC: the “PBM E-score” value was 0.254.

With ATCACTGG, the “PBM E-score” value was 0.0306.

As to GGTGCGTA, the “PBM E-score” value was found to be 0.299.

Regarding CATGCCAG, the “PBM E-score” value was -0.191.

Regarding CAGACCTA, the “PBM E-score” value was 0.125.

As for CGTAATAC, the “PBM E-score” value is 0.451.

Regarding GCATAAAC, the “PBM E-score” value came to 0.166.

Turning to CTTTCGTA, the “PBM E-score” value was found to be 0.339.

Consider CACACGGA, for which the “PBM E-score” value was -0.167.

Consider GTCTCAAA, for which the “PBM E-score” value is -0.0308.

With CTAATTGC, the “PBM E-score” value amounted to 0.104.

ACGCGTCC: the “PBM E-score” value was 0.0182.

With AGGAGGTC, the “PBM E-score” value was -0.24.

Take AACGCATA: the “PBM E-score” value was determined as 0.219.

Consider TGACAGAA, for which the “PBM E-score” value was 0.141.

AGCTCAAA: the “PBM E-score” value is 0.0839.

AAAGAACT: the “PBM E-score” value came to -0.0725.

As for AACACGTC, the “PBM E-score” value is 0.401.

For CCTACGCG, the “PBM E-score” value was determined as 0.117.

As to AACACGAG, the “PBM E-score” value was 0.033.

As for AGTCAGAC, the “PBM E-score” value amounted to -0.203.

Consider CCGGTGGA, for which the “PBM E-score” value was -0.297.

For the sequence CTACGCAA, the “PBM E-score” value is 0.414.

AACGCACG: the “PBM E-score” value is 0.31.

Take TCGGCTCA: the “PBM E-score” value was -0.111.

With CTGGCGTC, the “PBM E-score” value is 0.0837.

For the sequence CCGTATCG, the “PBM E-score” value is -0.171.

As to AGTCACTA, the “PBM E-score” value came to 0.0867.

As for GTACGGAC, the “PBM E-score” value came out at -0.0428.

Consider CCAATGAC, for which the “PBM E-score” value was 0.253.

Consider AGTCAACG, for which the “PBM E-score” value was 0.0691.

Take GACGTAAA: the “PBM E-score” value amounted to 0.456.

With AACCATAT, the “PBM E-score” value worked out at 0.119.

Consider AAGACGGA, for which the “PBM E-score” value was -0.0952.

For ACGTATAA, the “PBM E-score” value came to 0.457.

With CGTCAATA, the “PBM E-score” value amounted to 0.359.

For the sequence GAACTCTA, the “PBM E-score” value was found to be -0.0173.

Consider AATGACGA, for which the “PBM E-score” value was found to be 0.476.

Consider GACGTGAA, for which the “PBM E-score” value is 0.358.

Consider GGGCAGAC, for which the “PBM E-score” value came to -0.242.

Turning to GCTAGAGA, the “PBM E-score” value was -0.0277.

Take CCGTCACG: the “PBM E-score” value was 0.152.

In the case of TAAACGGA, the “PBM E-score” value is -0.0437.

As to GTTGCACA, the “PBM E-score” value was 0.0444.

Take AGCTGATC: the “PBM E-score” value turned out to be -0.0352.

For the sequence TCGTCACA, the “PBM E-score” value stood at 0.379.

With ACGTGTAC, the “PBM E-score” value came out at 0.409.

With GCTCAAAC, the “PBM E-score” value is -0.0717.

Turning to ACGTCGGC, the “PBM E-score” value is 0.348.

On to GGTCACTA, for which the “PBM E-score” value is 0.0129.

Turning to GTTACGGA, the “PBM E-score” value was 0.0875.

For the sequence ACGTGACA, the “PBM E-score” value was determined as 0.394.

For AAAGTATT, the “PBM E-score” value came to 0.0493.

Consider AACATACT, for which the “PBM E-score” value was 0.0365.

For the sequence AATACGAC, the “PBM E-score” value is 0.22.

With AAAACGTA, the “PBM E-score” value came out at 0.449.

As to CAGGGTCG, the “PBM E-score” value is -0.241.

As to CCGCAACC, the “PBM E-score” value was -0.2.

Take CTGCGTTA: the “PBM E-score” value stood at 0.0283.

CTACTCAC: the “PBM E-score” value came to 0.168.

With CCTCACAG, the “PBM E-score” value was -0.175.

On to GAGCAGGA, for which the “PBM E-score” value is -0.112.

Consider AGATACCC, for which the “PBM E-score” value stood at -0.0725.

Take AGTAATCC: the “PBM E-score” value came out at 0.0657.

As for AGACGTCC, the “PBM E-score” value was 0.281.

On to CACACGTG, for which the “PBM E-score” value is 0.386.

As to CAACGTCA, the “PBM E-score” value amounted to 0.47.

Take ATGCCAAA: the “PBM E-score” value was -0.0114.

Consider ACTTAAGC, for which the “PBM E-score” value worked out at 0.032.

Consider TCGGGCAA, for which the “PBM E-score” value is -0.0812.

Regarding GCGTCGAC, the “PBM E-score” value was 0.0596.

With AGTCATAG, the “PBM E-score” value worked out at -0.0111.

Consider TCTACTAA, for which the “PBM E-score” value was 0.0947.

Regarding GATACGGA, the “PBM E-score” value amounted to -0.0181.

For ACGTAGCT, the “PBM E-score” value is 0.444.

For GGTATTTA, the “PBM E-score” value is 0.0513.

Consider TAGCGCGA, for which the “PBM E-score” value is -0.0664.

Regarding GCTACGGA, the “PBM E-score” value is -0.0597.

AAGGCTGT: the “PBM E-score” value stood at -0.282.

Turning to AACCGCCC, the “PBM E-score” value was -0.295.

For the sequence AAAACGCC, the “PBM E-score” value was 0.0157.

As to GTCGGTGA, the “PBM E-score” value is 0.049.

Regarding ATTACGAA, the “PBM E-score” value worked out at 0.453.

Take ACGTATTA: the “PBM E-score” value stood at 0.468.
